For 40 compounds, growth results are on record in PubChem BioAssay (NCI).

Where “and” joins values, the source holds several entries; their conditions need not be identical. Identical values can stand only once. This is part of a sample that, as a whole, favours compounds with a hit. Of some 83,000 tested, about 20% had one in any assay.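 Results are percent growth after 48 hours of single-concentration exposure. 100 means growth as in untreated cells, lower positive values show inhibition; negative values down to -100 show cell death.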 A number with no mark means an inactive call. Calls of active or inactive are those of the source. How the source made its calls: active means growth percent below 10; inactive means the rest.

The subject of this assay is MDA-MB-468 breast. Put plainly: NCI-60 one-dose screen, 48 h (100 = growth as untreated, 0 = no growth, -100 = all killed). The settings on record: 10 µM unless noted.
Regarding `O=C(Cc1nc2ccc([N+](=O)[O-])cc2nc1CC(=O)c1ccccc1)c1ccccc1`, the growth was 68.9%. The result for `Clc1ccc(/C=N\N=c2\scc(-c3ccc(Cl)cc3)n2/N=C/c2ccc(Cl)cc2)cc1` reads 115%. As to `CS(=O)(=O)c1ccc(Nc2nc(N[C@H]3CCCC[C@H]3N)nc3cc[nH]c(=O)c23)cc1`, the growth was -75.2% (active).

For the compound `Oc1ccccc1/C=N/N=C/c1c(O)ccc2ccccc12`, the growth is 83.4%. Regarding `CCN(C(=O)CN1CCN(c2cc3c(cc2F)c(=O)c(C(=O)O)cn3C2CC2)CC1)c1nc(-c2ccc(OC)cc2)cs1`, the growth was 60.9%. As for `COc1ccc(C/C(C)=C(/c2ccc(OCCN(C)C)cc2)c2ccc(OC(=O)NCc3ccccc3)cc2)cc1`, the figure is 67.6%; as for `O=C(Nc1cc(F)cc2cccnc12)c1cnc(N2CCOCC2)cn1`, 18.5%; as for `Nc1nonc1-c1nc2ccccc2n1CC(=O)Nc1ccc2c(c1)COC2=O`, 26.2%. As for `O=C1Nc2ccccc2C2c3cccn3-c3ccccc3N12` (stereo not given), the figure is 47.8%; as for `CN[C@@H]1C(OC2[C@H](O[C@H]3[C@H](O)[C@@H](O)[C@H](N=C(N)N)[C@@H](O)[C@@H]3N=C(N)N)OC(C)[C@]2(O)CO)OC(CO)C(O)C1O` (stereo not given in full), 108%. As for `C=C1C(=O)O[C@H]2[C@H]1CCC(/C=N/c1ncc(Br)cc1N)=C\CC[C@@]1(C)O[C@@H]21`, the figure is -51% (active); as for `CCN1C(=S)N(c2ccccc2)C2NC(=O)N(/N=C/C=C/c3ccccc3OC)C21` (stereo not given), 79%; as for `COc1cc(-n2cc(-c3cc(O)c(C/C=C(\C)CCC=C(C)C)c(O)c3)nn2)cc2c1O[C@]1(C)CC[C@@H](O)C(C)(C)[C@H]1C2`, -14.6% (active). As for `COc1ccc(N2C(=O)CC(c3cc(OC)c(OC)c(OC)c3)C3C2=NC(=O)N3C)cc1` (stereo not given), the growth was 98.9%.

On to `COc1cc2oc(-c3cccc(NC(=O)c4ccccc4)c3)cc(=O)c2c(OC)c1OC`, for which the growth is 84.2%. The result for `COc1ccc(NS(=O)(=O)c2ccc(-c3cnc(C4CC4)o3)cc2)cc1Cl` reads 9.75% (active). The result for `CN1C(=O)/C(=C2\SC(=Nc3ccccc3)N(Nc3ccccc3)C2=O)c2ccccc21` reads 94.7%. The result for `CCCNc1nc2ccccc2c2c(=O)c3cccc(Cl)c3sc12` reads 36.2%; that for `COc1ccccc1NC(=O)N/C(N)=N/c1nc2ccccc2s1`, 14.2%; that for `COc1ccc(C(=O)NC(=O)Nc2ccc3c(c2)NC(=O)/C3=C\c2[nH]c(C)c(C(=O)O)c2C)c(F)c1`, 12.3%. Take `CCOC(=O)C1C(=O)C(=O)N(C(C)C)C1C(=O)OCC` (stereo not given): the growth was 98.4%.

On to `CCCCCCCCCCCC(c1ccccc1)[N+](C)(C)C` (stereo not given), for which the growth is -45.6% (active). Regarding `COc1cc2c(cc1OC)[C@H](C(=O)O)[C@@H](c1ccc(OC(C)C)c(OC)c1)N(C)C2=O`, the growth was 105%. For `CC1C2CCC(C2)C1COCCOCCO` (stereo not given), the growth is 102%. As for `Cn1cc(-c2noc(-c3cn(C)c4ncc(F)cc34)n2)c2cc(Br)ccc21`, the figure is 61.3%; as for `S=c1ccc2ccccc2[nH]1`, 98% and 116%. The result for `N#C/C(=C/c1ccc([N+](=O)[O-])cc1)n1nnc2cc(F)c(F)cc21` reads 19.8%; that for `O=C1OC[C@H]2[C@H](c3ccc(O)c(O)c3)c3cc(O)c(O)cc3C[C@H]12`, 93.3%; that for `Cn1ccnc1C(=O)/C=C/c1ccc(CC(=O)Nc2ccccc2)cc1`, -12.9% (active). With `CCC(c1ccc(O)cc1)C(CC)c1ccc(O)c(F)c1` (stereo not given), the growth was 69.5%. As for `CC(C)N1C(=O)/C(=C2\SC(=S)N(C(C)C)C2=O)SC1=S`, the figure is 97.1%; as for `O=C(O)c1ccc(-n2c(=O)c3ccccc3c3ccccc3c2=O)cc1`, 105%. As for `CSc1nc(-c2ccco2)c2c(N)[nH]nc2n1`, the figure is 113%. As for `COc1cc(C(=O)c2cc(C)c3[nH]c4ccc(C)cc4c3c2C)cc(OC)c1OC`, the figure is -20.1% (active). As to `COc1cccc(NC(=O)[C@H](C(C)C)n2c(=O)[nH]c3ccccc3c2=O)c1`, the growth is 101%.

`COc1ccc(-c2ccc(-c3ccc(-c4ccc(C(=N)N)cc4)s3)s2)cc1OC`: the growth is -71.4% (active).

Take `CC1CC(=O)OC(C)C1` (stereo not given): the growth is 99.6%.

Regarding `OCc1cccc2ccccc12`, the growth is 124%. As for `CCC1CN2C(=N1)c1ccccc1-c1cc(Cl)ccc12` (stereo not given), the figure is -7.75% (active); as for `N#Cc1cccc(CN2CCC3=C(C2)C(=O)N(Cc2ccc(Cl)cc2)C2=NCCN23)c1`, -14.9% (active).
